# Screens deposited in PubChem BioAssay by National Center for Advancing Translational Sciences (NCATS).
# A selection: hits, their analogues and other compounds. The true share with any hit is near 19%.
# TDP1 block – inhibitors of human tyrosyl-DNA phosphodiesterase TDP1. Q9NUW8. 350,000 tested, 0.28% active. Potency, µM (doses to about 130 µM), inactives show at the top dose activity change, negative = inhibition, actives largely listed as inhibitors. recombinant TDP1, AlphaScreen DNA substrate cleavage; also: potency is read from the fitted curve at half-maximal effect; nearly all actives have a fitted effect of over 40% in size
# Target sequence (Q9NUW8 whole entry, looked up): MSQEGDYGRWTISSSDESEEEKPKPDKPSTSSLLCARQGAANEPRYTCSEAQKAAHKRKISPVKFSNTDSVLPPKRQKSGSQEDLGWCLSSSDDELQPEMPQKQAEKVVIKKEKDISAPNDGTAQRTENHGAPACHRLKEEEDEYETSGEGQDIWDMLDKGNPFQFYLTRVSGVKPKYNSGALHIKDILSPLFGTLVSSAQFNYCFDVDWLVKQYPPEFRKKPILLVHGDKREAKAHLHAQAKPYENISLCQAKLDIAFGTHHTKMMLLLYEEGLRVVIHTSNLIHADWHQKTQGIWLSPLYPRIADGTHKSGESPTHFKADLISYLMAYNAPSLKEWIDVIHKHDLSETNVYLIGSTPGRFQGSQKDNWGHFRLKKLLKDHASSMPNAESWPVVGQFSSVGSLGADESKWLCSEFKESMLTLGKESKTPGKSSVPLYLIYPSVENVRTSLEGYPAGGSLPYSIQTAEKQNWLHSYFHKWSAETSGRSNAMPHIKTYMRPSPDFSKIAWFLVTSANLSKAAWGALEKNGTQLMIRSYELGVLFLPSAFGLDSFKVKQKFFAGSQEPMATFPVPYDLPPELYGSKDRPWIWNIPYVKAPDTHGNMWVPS
#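 AlphaScreen read-out: signal falls as enzyme removes the 3' tyrosine-FITC from a 5'-biotinylated DNA oligo (15 nM, 5 min, RT). Enzyme was E. coli-made recombinant Tdp1 at 1 nM, exposed to compound for 15 min beforehand; beads 10 ug/ml, 10 min.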
# Giardia killer – kills Giardia lamblia; Giardia lamblia trophozoite viability; AID 540267; 340,000 tested, 0.15% active; activity change, % at 7.66 µM, hits read low; in the data active = activity change below about -80%; inconclusive = between about -30% and that limit;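 also: parasites exposed to compound for two days anaerobically before the ATP read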
#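 Media and compound were dispensed first, then trophozoites at 100 cells/well; plates sat 48 hrs at 37 deg C without oxygen before ATP luminescence reagent was added and read after 15-30 min at room temperature.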
# ELG1 DNA repair – inhibitors of ELG1-dependent DNA repair in HEK293T cells; HEK293T ELG1-luciferase reporter, luminescence, 16 h; DNA damage induced by 5-fluorouridine; Potency, µM (top dose mostly 46.1 µM), for the others: at the highest dose activity change, negative = inhibition, actives largely listed as inhibitors; 330,000 tested, 2.3% active; also: potency is read from the fitted curve at half-maximal effect; nearly all actives have a fitted effect of over 55% in size
#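 Quantitative HTS, concentration-response format. 2,000 cells/well co-treated with 5-fluorouridine and compound, 16 hr in 5% CO2 at 37 °C; ONE-Glo luminescence read after 30 min.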
# IL1B secr inh – blocks inflammasome-driven IL-1 beta release; THP-1 LPS/ATP IL-1B secretion, AlphaLISA, 16 h; hits give low values; activity change, % at 57.5 µM; 360,000 tested, 4.7% active; AID 743279; in the data active = activity change below about -50%; inconclusive = mostly about -30% to -49%
#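 THP-1 cells pretreated 1 hr with compounds (up to 57.5 uM final), then stimulated with LPS (250 ng/mL final) plus ATP (1.25 mM final); secreted IL-1B measured by AlphaLISA after 16 hr, decreased signal indicating inhibition.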
# TDP1 cell CPT – DT40-hTDP1 cell growth loss with CPT; chicken DT40 Tdp1-/-;hTDP1 cells + 20 nM CPT, ATP luminescence, 48 h; Potency, µM (doses to about 46.2 µM), inactives show top-dose activity change, negative = growth inhibition, hits mostly inhibitors; 420,000 tested, 12% active; AID 686979; also: potency is read from the fitted curve at half-maximal effect; nearly all actives have a fitted effect of over 55% in size
#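 Cell growth measured by CellTiter-Glo luminescence after a minimum 48 h, 37 C compound exposure with 20 nM CPT in Tdp1-knockout DT40 cells stably expressing hTDP1, seeded 400/well; qHTS titration format.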
# TDP1 cell noCPT – qHTS for Inhibitors of human tyrosyl-DNA phosphodiesterase 1 (TDP1): qHTS in cells in absence of CPT; DT40 Tdp1-/- hTDP1 cells, no CPT, ATP luminescence, 48 h; Potency, µM (highest dose often 46.2 µM), inactives show at the top dose activity change, negative = growth inhibition, most hits filed as inhibitors; 420,000 tested, 15% active; also: potency is read from the fitted curve at half-maximal effect; nearly all actives have a fitted effect of over 55% in size
#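 DT40 Tdp1-/-;hTDP1 cells, no CPT (DMSO vehicle only), 400 cells/well; compounds pin-transferred; ≥48 hr, 37 °C; CellTiter-Glo 30 min RT dark, luminescence read.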
# An asterisk follows results filed as active; ? = inconclusive; · = no result shown; [ ] = another dose, or the depositor's remark. Unless noted, calls follow the shape of the dose curve; as a rule, active = well fitted curve in the direction sought with a large enough effect; inconclusive = small, poorly fitted or top-dose-only effect, or another doubt; inactive = no such curve, though single readings can be large; an effect the other way counts as inactive or inconclusive. % is scaled to controls: 0 for no effect and ±100 for the full control effect.
SMILES,TDP1 block,Giardia killer,ELG1 DNA repair,IL1B secr inh,TDP1 cell CPT,TDP1 cell noCPT
Cc1ccc2nc(-c3ccccc3)c(Cc3cccc(F)c3)n2c1,·,·,·,22,?,21µM*
CCC(CC)C(=O)N1CCc2cc(OC)c(OC)cc2C1COc1ccccc1OC (stereo not given),-3%,·,·,·,?,?
Cc1ccc(CCNC(=O)Cn2ncc3c([nH]c4ccccc43)c2=O)cc1,0%,-1,7%,-1,1%,8%
CCn1c(=NC(=O)CS(=O)(=O)c2ccccc2)sc2cccc(OC)c21,0%,4,?,-59*,?,13µM*
COC(=O)c1cccc(NC(=O)CCc2c(C)noc2C)c1,0%,9,19%,48,8%,8%
CCOC(=O)[C@]12CCCC=C1N(Cc1ccc(Cl)cc1Cl)C(=O)[C@H](CC(=O)NCc1cccs1)C2,·,·,·,-29,?,?
Cc1cc(C)nc(NCCC(=O)O)n1,0%,-7,2%,36,3%,10%
C=CCN1C(=O)c2ccc(C(=O)N(C)CC(=O)Nc3ccccc3Br)cc2C1=O,3%,-11,-1%,15,1%,-2%
NC(=O)c1ccc(O)c2ncccc12,0%,·,·,·,·,·
CCNC(=O)C(=O)Nc1ccc2c(c1)N(S(=O)(=O)c1cccs1)CCC2,0%,-7,-22%,21,?,?
COc1ccc(CNCC(O)(c2ccccc2)c2ccc(Cl)cc2)cc1 (stereo not given),4%,11,-14%,0,?,21µM*
CCc1ccc(/C=C2/Sc3ccccc3N(CC(=O)NCC3CCCO3)C2=O)cc1 (stereo not given),4%,5,13µM*,-6,?,?
COc1ccccc1NC(=O)COC(=O)C1CCN(/C=C/C(=O)C(F)(F)F)CC1,-2%,-4,10%,?,-12%,-20%
Cn1c(CCCOc2ccc(Cl)cc2Cl)nnc1SCC(=O)Nc1cccc(F)c1,3%,16,?,-16,?,?
Oc1ccc(Nc2ncnc3scc(-c4ccccc4)c23)cc1,0%,9,?,-10,?,8.2µM*
COc1ccc(CNCCC(c2ccccc2)c2ccc3c(c2)OCO3)cc1 (stereo not given),10%,6,5%,-87*,5.8µM*,5.8µM*
COc1ccccc1OCCCCCNCCO,2%,-3,13%,-2,-14%,-9%
CCCN(CCC)C(=O)Cn1c(=O)n(-c2ccc(OC)cc2)c(=O)c2ccc(C(=O)NCc3ccc(C)cc3)cc21,2%,·,·,·,?,16µM*
COC(=O)C1=C(C)NC(=O)NC1c1ccc2c(c1)OCO2 (stereo not given),4%,?,4%,-4,13%,4%
CCCCCCCCCCOC(=O)Cn1c(COc2ccc(Cl)cc2)[n+](C)c2ccccc21,·,-24,-18%,-72*,4.1µM*,4.6µM*
Cc1ccccc1C(=O)N1CCC(C(=O)NC2CCCCCC2)CC1,·,-9,-5%,36,2%,-21%
CC1CCCN(C(=O)c2cc(-c3cccs3)nc3ccccc23)C1 (stereo not given),-5%,21,?,-21,?,23µM*
CC(=O)N1N=C(c2ccccc2O)CC1c1cccs1 (stereo not given),·,?,0%,-65*,?,6.5µM*
COc1cccc(C(=O)Nc2c(C(N)=O)oc3ccccc23)c1,4%,25,?,-12,?,16µM*
Cc1cccc(C(=O)NC2CC3CCCC(C2)N3S(=O)(=O)c2ccccc2)c1 (stereo not given),5%,1,23µM*,-56*,13µM*,18µM*
SMILES,TDP1 block,Giardia killer,ELG1 DNA repair,IL1B secr inh,TDP1 cell CPT,TDP1 cell noCPT
COC(=O)C1=C(C)N(Cc2ccccc2)C(=NCc2ccc(OC)cc2)N[C@H]1c1cccc(F)c1,·,11,1%,?,15µM*,16µM*
COc1ccc(/C=C/C(=O)NC(=S)NNC(=O)c2cccs2)cc1,11%,-23,?,64,6.5µM*,4.6µM*
CO[C@H]1COC(=O)[C@H](C)NC(=O)[C@@H](C)COC(=O)[C@H]2CCCN2C(=O)C/C=C\[C@H]1C,2%[21 µM],·,·,·,·,·
CCOc1cc2c(C#N)c(N3CCCCC3)nc(N)c2c(N)n1,4%,9,1%,0,?,?
C/C=C(\C)C(=O)NCCN1C2=NC[C@H](Cc3ccc(O)cc3)N2C[C@H]1Cc1ccc(O)cc1,5%,-10,-11%,25,4%,-20%
CNC(=O)c1ccc(CN(C)C(=O)/C=C/c2ccc(S(=O)(=O)N3CCCCCC3)cc2)cc1,·,·,·,-4,23µM*,23µM*
O=C(Cc1c[nH]c2ccccc12)Nc1cccc(S(=O)(=O)N2CCCCC2)c1,8%,·,?,·,·,·
O=C(/C=C/c1cn(-c2ccccc2)nc1-c1cccnc1)c1ccco1,5%,-6,0%,-96*,15µM*,10µM*
N#Cc1c(-c2ccccc2)nc2n(-c3ccccc3)nc(C(=O)Nc3ccccc3)n2c1=O,4%,11,-9%,0,?,7.3µM*
COCOc1cccc(CN2CCC(C)(Oc3cccc(OC)c3)C2)c1 (stereo not given),·,·,·,-24,18µM*,?
COc1cc(Nc2ncnc3onc(-c4ccc(Cl)cc4)c23)cc(OC)c1,1%,·,·,·,?,21µM*
Cc1nc(-c2ccc(NC(=O)c3ccccc3)cc2)cs1,3%,-26,?,0,18µM*,?
Cc1cc(Cl)ccc1NC(=S)NCCN1CCOCC1,-2%,-13,-7%,11,4%,-6%
CCOC(=O)c1cc(-c2ccc(OC)cc2)nn1Cc1ccccc1,-14%,·,·,·,-27%,?
CSc1ccc(CN2CCc3c([nH]c4ccccc34)C2)cc1,·,12,-10%,-73*,-30%,?
CCCCc1nn2c(=O)cc(COC(=O)c3ccccc3NC(=O)c3cccc(C)c3)nc2s1,1%,·,·,·,6%,1%
